# About 83,000 compounds went through this panel and 20% of them were active in at least one assay; those are over-represented in the sample as a whole.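 The endpoint reported here, percent growth, reads 100 for growth as untreated, 0 for no net growth and -100 for all cells dead.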 Values without a mark were called inactive. Active and inactive are the calls of the source. Rule for the calls: active = growth percent below 10; inactive = the rest.
# Experiments:
# Assay in all cases: NCI-60 one-dose screen, 48 h (100 = growth as untreated, 0 = no growth, -100 = all killed)
# Conditions in all cases: 10 µM unless noted
# [1] = test system: NCI-H23 lung
# [2] = test system: NCI-H226 lung
# [3] = test system: NCI-H322M lung
# [4] = test system: HOP-62 NSCLC
# [5] = test system: NCI-H460 lung
# [6] = test system: HOP-92 NSCLC
# [7] = test system: NCI-H522 lung
# [8] = test system: A549/ATCC NSCLC
# [9] = test system: 786-0 renal
# [10] = test system: COLO 205 colon
Structure (SMILES),growth [1],growth [2],growth [3],growth [4],growth [5],growth [6],growth [7],growth [8],growth [9],growth [10]
CC1=N/C(=C\c2cccc(Br)c2)C(=O)O1,106%,106%,106%,92.8%,106%,107%,87.7%,89.3%,102%,106%
NS(=O)(=O)c1ccc(Nc2nc3n[nH]c(Nc4ccccc4)c3c(=O)[nH]2)cc1,94.9%,92.5%,101%,90.8%,103%,102%,90.4%,103%,101%,96.6%
Nc1cc(-c2nc3sccn3c2-c2ccnc(NCCCNS(=O)(=O)c3ccc(F)cc3)n2)ccc1F,63.5%,50.7%,69.9%,78.1%,47.4%,96.9%,48%,41.4%,61.3%,32.4%
Nc1cccc(-c2nc3sccn3c2-c2ccnc(NCCCNS(=O)(=O)c3ccc(C(F)(F)F)cc3)n2)c1,4.88% (active),2.96% (active),19.4%,19.5%,2.98% (active),71.4%,8.73% (active),12.8%,23.6%,6.24% (active)
CCOC(=O)c1c2c(n3ccc(NC(=O)CCN4CCOCC4)cc13)C(=O)c1ncccc1C2=O,16.7%,78.5%,14.3%,39.9%,11.1%,45.1%,-20.5% (active),40.4%,51.8%,37.9%
O=[N+]([O-])c1cccc(-c2nc3sccn3c2-c2ccnc(NCCNS(=O)(=O)c3ccc(C(F)(F)F)cc3)n2)c1,43.3%,40.3%,61.8%,73%,33.4%,44.7%,34.3%,31.9%,60.3%,37.2%
Cc1ccccc1CCO,100%,93.7%,90.8%,89.1%,105%,104%,76.2%,85.4%,100%,92.7%
NCc1cn2cc(Cl)sc2n1,107%,101%,90.3%,112%,103%,101%,95.5%,92.9%,106%,114%
COc1cc(/C=N\NC(=O)CN2CCN(c3cc4c(cc3F)c(=O)c(C(=O)N/N=C/c3ccc(O)c(OC)c3)cn4C3CC3)CC2)ccc1O,53.7%,70.5%,31.7%,73.1%,67%,70.9%,18.9%,66.9%,92.4%,-9.77% (active)
Brc1cccc(-c2nc(-c3ccc4c(c3)OCCO4)co2)c1,71.3% [25 µM],78.2% [25 µM],90.7% [25 µM],57.9% [25 µM],25.2% [25 µM],80.4% [25 µM],24.5% [25 µM],56.3% [25 µM],78% [25 µM],50.5% [25 µM]
COc1cc(OC)c(/C=C/S(=O)(=O)Cc2cnc(OC)c(N)c2)c(OC)c1,30.8%,64.3%,33.2%,23.8%,9.05% (active),85.9%,-2.15% (active),9.4% (active),16.2%,-49.2% (active)
COc1cc(OC)c(/C=C/S(=O)(=O)Cc2ccc(OC)c(N)n2)c(OC)c1,26.6%,59.6%,36.3%,11.6%,8.27% (active),79.9%,-36.1% (active),6.41% (active),15.9%,-70.7% (active)
CN1CCCCC1CCN1c2ccccc2Sc2ccc(Br)cc21 (stereo not given),77.4%,89.9%,59.1%,85.7%,64.9%,45.5%,62.9%,67.5%,55%,51.5%
CC(=O)C1=C(O)C=C2Oc3c(C(=O)/C=C/c4c(Cl)cccc4Cl)c(O)c(C)c(O)c3[C@]2(C)C1=O,-37.9% (active),-41.2% (active),-25.9% (active),-48.6% (active),0.581% (active),-24.9% (active),-30.4% (active),-46.1% (active),-39.3% (active),-59.1% (active)
CC1CN(C(C)C)C(=S)N(c2ccccc2)C1=O (stereo not given),94.6%,106%,101%,85.7%,105%,107%,87%,101%,96.2%,157%
CCOC(=O)C(CC)n1c(=O)c2cc(OC)c(OC)cc2c2cnc3[nH]ccc3c21 (stereo not given),66%,49.4%,71%,73.8%,72.4%,42.5%,79.3%,76.1%,80.9%,86%
CN(C)CCOc1ccc(-c2nc3ccc(-c4nc5ccc(N6CCN(C)CC6)cc5[nH]4)cc3[nH]2)cc1,76.9%,28.7%,77.8%,69.9%,56%,61.7%,59.9%,64.4%,86.4%,44.5%
CCCCCCCCCCCCS(=O)CC(C)O (stereo not given),115%,110%,119%,96.1%,111%,90.2%,95.3%,93%,102%,110%
CNC(=S)N/N=C/CSC/C=N/NC(=S)NC,85.2%,104%,106%,90.5%,70.5%,101%,18.7%,62.8%,96.1%,39.1%
CCCCCCCCCCCCCCCCCCSC1=CC(=O)C(OC)=C(OC)C1=O,89.8%,96.7%,114%,108%,105%,56.5%,94.5%,103%,120%,111%
CC1=C(NCCN2CCCC2)C(=O)c2c(OCc3cccc(Cl)c3)cccc2C1=O,81.4%,94.1%,75.8%,78.4%,83.1%,60.6%,82.9%,77.2%,63.3%,69.7%
Cc1cc(OCc2ccc(C(F)(F)F)cc2)c2c(c1)C(=O)C=C(NCCN1CCCC1)C2=O,84.5%,93%,80.9%,83.1%,43.9%,60.1%,87.6%,54.3%,58.5%,-77.4% (active)
COc1ccc(/C=C2\N=C3Sc4cc(Cl)ccc4C(=O)N3C2=O)cc1,96%,83%,95.8%,103%,104%,82.6%,87.5%,96.4%,101%,105%
CN1/C(=C\C=C\C2=[N+](C)c3ccccc3C2(C)C)C(C)(C)c2ccccc21,-6.67% (active),5.56% (active),8.56% (active),3.55% (active),0.247% (active),-18.1% (active),-41.7% (active),6.73% (active),2.93% (active),-88.5% (active)
CCCCCn1cnc2c(=S)nc[nH]c21,102%,110%,121%,110%,98.5%,101%,90%,118%,106%,105%
O=C(CN1CCN(c2cc3c(cc2F)c(=O)c(C(=O)O)cn3C2CC2)CC1)Nc1nc(-c2ccccc2)cs1,86.4%,77.3%,102%,81.1%,73.3%,70.8%,75.5%,65.2%,75.5%,93.3%
